# High-throughput results: PubChem BioAssay, The Scripps Research Institute Molecular Screening Center
# GPR151 ag – activates the human receptor GPR151; Q8TDV0; PathHunter beta-arrestin GPR151 cells, luminescence; activation, % at 11.2 µM; hit rate 1% among 650,000; in the data active = activation above about 4.9%;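 note: 0% = median of compound wells and 100% = cells with positive control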
# MITF primary – human MITF inhibition, primary screen; hit rate 0.91% among 650,000; inhibition, % at 2.6 µM; AID 1259374; O75030; AlphaScreen MITF homodimerization, bead proximity signal; in the data active = inhibition above about 50%;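 note: 0% = vehicle wells with protein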
# Target sequence (O75030 whole entry, looked up): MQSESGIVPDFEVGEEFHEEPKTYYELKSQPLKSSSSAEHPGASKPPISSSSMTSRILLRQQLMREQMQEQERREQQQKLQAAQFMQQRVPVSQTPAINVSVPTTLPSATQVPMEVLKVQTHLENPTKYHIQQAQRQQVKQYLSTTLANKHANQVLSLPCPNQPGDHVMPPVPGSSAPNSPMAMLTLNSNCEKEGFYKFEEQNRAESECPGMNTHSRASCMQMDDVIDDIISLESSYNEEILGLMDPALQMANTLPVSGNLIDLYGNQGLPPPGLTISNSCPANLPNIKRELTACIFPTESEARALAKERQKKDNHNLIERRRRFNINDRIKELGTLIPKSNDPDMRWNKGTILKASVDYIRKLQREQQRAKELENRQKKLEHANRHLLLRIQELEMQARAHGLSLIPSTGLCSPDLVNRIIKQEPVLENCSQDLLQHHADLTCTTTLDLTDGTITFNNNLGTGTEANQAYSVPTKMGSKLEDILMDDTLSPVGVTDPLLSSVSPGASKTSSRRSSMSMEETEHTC
# TEAD-YAP inh – TEAD-YAP interaction inhibition. inhibition, % at 9.12 µM. AID 1259422. hit rate 1.4% among 640,000. HEK-TIYL cells, TEAD-Gal4/YAP UAS-luciferase luminescence; in the data active = inhibition above about 32%;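 note: 0% = median of test compound wells and 100% = reference inhibitor wells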
# FBW7 activator – human FBW7 E3 ligase activation, primary screen; AID 1259310; normalized activity (activation), % at 26.1 µM; hit rate 0.13% among 650,000; AlphaScreen FBW7–phospho-cyclin E peptide binding, activator screen; in the data active = normalized activity above about 1.9%;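 note: purified mutant Fbw7 with reduced substrate affinity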
# * = called active by the depositor; ! = a repeat was not active. Compounds with a hit are over-represented: about 3.5% of the library has one in this group of screens.
SMILES,GPR151 ag,MITF primary,TEAD-YAP inh,FBW7 activator
Cc1nc(C)c2c(=O)cc(-c3ccccc3)[nH]c2n1,-1.0,-1.9,52.2*,-0.1
O=C(c1cnn2c1NC(c1ccco1)CC2C(F)(F)F)N1CCN(Cc2ccccc2)CC1 (stereo not given),-1.1,28.0,44.8*,0.0
COc1ccc(-c2coc3cc(O)ccc3c2=O)c(O)c1O,-1.4,80.3*,-7.8,0.3
CC(=O)Nc1ccccc1OS(=O)(=O)c1cc(Br)ccc1Br,-0.5,8.3,4.1,0.0
COc1cccc2sc(Nc3nc(-c4cccnc4)cs3)nc12,0.2,6.4,39.4*,0.0
O=C(Nc1cccc(O)c1)c1ccc(N2C(=O)c3cccc([N+](=O)[O-])c3C2=O)cc1,-2.6,15.5,34.2*,0.3
O=c1c(O)cc([C@H]2Oc3cc(O)cc(O)c3C[C@H]2O)cc2c([C@H]3Oc4cc(O)cc(O)c4C[C@@H]3O)cc(O)c(O)c12,-0.9,76.3*,-6.3,-0.3
c1ccc(COc2ccc(OCCn3cncn3)cc2)cc1,-1.3,1.8,-16.8,0.2
O=C(Nc1sc2c(c1C(=O)N1CCCCC1)CCCCC2)c1ccccc1F,-0.2,1.4,5.3,-0.1
CS(=O)(=O)c1cccc(S(=O)(=O)Nc2ccc3c(c2)OCO3)c1,1.8,6.5,8.4,1.1
O=C(Cc1cccs1)N/N=C\c1ccc(O)cc1,-1.6,18.5,-12.1,-0.1
CCCN(CCC)CCCn1cnc2c([nH]c3ccc(F)cc32)c1=O,4.9,8.9,5.8,0.4
Cc1ccccc1-c1coc2cc(O)ccc2c1=O,1.6,-17.6,-10.2,-0.2
C/C=C/C1OC23CCCCC2C(C#N)(C(=N)O3)C1(C#N)C#N (stereo not given),1.1,10.1,-6.9,0.1
O=c1c(-c2ccc(O)cc2)coc2cc(OC3OC(CO)C(O)C(O)C3O)ccc12 (stereo not given),-2.9,-1.6,53.9*,0.1
CCN(CC)c1ccc2cc(C(=O)Nc3ccc(C)cc3)c(=O)oc2c1,-1.2,23.2,0.3,0.3
CCOCCOC(=O)c1[nH]c2c(c1C)C(=O)CC(c1cccs1)C2 (stereo not given),0.6,0.8,54.0*,0.0
CCOC(=O)c1[nH]c(C)c(CNc2cccc(F)c2)c1C,1.0,-12.2,2.6,0.1
CS(=O)(=O)N(CC(=O)Nc1ccc(Cl)cc1)c1ccc(Oc2ccccc2)cc1,0.5,-20.1,-16.4,0.0
c1ccc(-c2noc(-c3ccncc3)n2)nc1,-8.9,10.8,1.1,0.5
O=C(c1sc2c3ccccc3nc[n+]2c1O)C(F)(F)F,0.0,4.4,-28.9,-0.1
CCC(C)(C)c1ccc(OCCCC[n+]2ccc(C)cc2)c(C(C)(C)CC)c1,0.3,-7.5,45.4*,-0.1
CC(C)(C)c1ccc(C(=O)Nc2cccc(C(=O)O)c2)cc1,-7.5,9.4,83.6*,0.2
O=C(Nc1ccc(N2CCOCC2)cc1)c1ccc2nc(Nc3ccc(N4CCOCC4)cc3)sc2c1,0.3,4.9,-3.7,-0.2
Cc1ccc(OCC(=O)Nc2nccs2)c(C)c1,-7.7,4.8,93.3*,-0.3
SMILES,GPR151 ag,MITF primary,TEAD-YAP inh,FBW7 activator
Cc1ccc(C(C)C)c(OCC(=O)N/N=C/c2ccc(O)cc2)c1,1.0,11.9,47.6*,-0.2
COc1ccc(C2CC(=O)C3=C(C2)NC(C)=C(C(=O)OC2CCCCC2)C3c2cccc(C)c2)cc1OC (stereo not given),0.3,7.4,46.1*,0.5
Cc1cccc(-n2ncc3c(NC(C)(C)C)ncnc32)c1,1.3,-3.1,82.4*,0.0
Cc1cc2nn(-c3ccccc3)nc2cc1NC(=S)NC(=O)c1ccco1,0.3,-5.2,-45.8,0.0
Cc1ccc(C(=O)Nc2ccc(Cl)cc2)cc1S(=O)(=O)N1CCOCC1,-0.2,-6.9,-9.3,-0.1
CC(OC(=O)CCCSc1ccc(Cl)cc1)C(N)=O (stereo not given),0.4,-1.4,-1.3,-0.1
CCOc1nc(C)ccc1-c1noc(-c2cccc(OC)c2)n1,0.0,0.9,-21.5,0.0
COc1ccc(OC)c(NC(=S)Nc2ccccc2F)c1,0.5,-12.2,-7.7,-0.3
Cc1oc2cc(OCCN3CCOCC3)ccc2c(=O)c1-c1ccc(Br)cc1,0.6,-2.7,36.8*,0.1
O=C(N/N=C/c1c(O)ccc2ccccc12)c1ccc[n+](CCO)c1,0.6,89.5*,-5.3,-0.9
Cc1cc(/C=C2/NC(=O)N(c3cccc(Cl)c3)C2=O)c(C)n1C,-1.4,0.6,55.4*,-0.1
O=S1(=O)c2cccc3cccc(c23)N1Cc1cccc(Br)c1,-0.9,-6.3,-8.0,0.1
CCCOc1ccc(C2NC(=O)NC(C)=C2C(=O)OC2CCCC2)cc1 (stereo not given),-0.6,-7.8,55.6*,0.0
Oc1c(C(Nc2ccccc2)c2ccccn2)ccc2cccnc12 (stereo not given),-0.7,93.9*,18.4,-2.0
COc1cccc(CNc2ncc(-c3cccc(OC)c3)n2C)c1,3.0,36.3,54.1*,-0.4
O=C(O)/C=C/c1cccc(-c2cnc3ccc(NC4CCOCC4)nn23)c1,0.6,12.6,3.6,-0.3
COc1ccc(Cl)cc1NC1=C(Cl)C(=O)N(Cc2ccccc2)C1=O,-1.5,63.7*,71.6*,-0.2
Cc1ccc(C(=O)Nc2ccc(O)cc2C(=O)O)cc1,-5.6,22.4,11.8,-0.4
Cn1c(=O)cc(NCc2ccc(Cl)cc2)n(Cc2ccccc2)c1=O,-1.4,-1.1,-5.4,0.0
Cc1cc(C)c(CN2CCc3nnc(C(C)NC(=O)c4ccco4)n3CC2)cc1C (stereo not given),-1.1,8.2,17.4,0.5
CC(=O)Nc1ccc(Nc2cc(C)nc(N3CCN(c4ccccn4)CC3)n2)cc1,-1.1,4.7,9.0,0.1
Cc1sc2nc(C3CC3)n(C3CCN(CC(=O)NC4CCCC4)CC3)c(=O)c2c1C,3.7,1.1,4.5,-0.1
CCCC(=O)C1=C(c2ccc(OC)c(OC)c2)N(C(=O)CCC)n2c(CC)nnc2S1,1.2,9.5,1.1,0.1
C=CCOc1ccc(/C(O)=C2/C(=O)C(=O)N(CCCN3CCOCC3)C2c2ccc(F)cc2)cc1C (stereo not given),1.7,-13.5,-2.7,0.0
Cc1cnc(NC(=O)CN2CCN(c3ccccn3)CC2)s1,-0.6,10.7,65.2*,0.2
CCCCOC(=O)n1c(SCC(N)=O)nc2ccccc21,-0.9,-15.9,7.5,-0.1
O=c1ccc2cc(O)c(O)cc2o1,0.1,5.3,-13.4,-0.3
COc1ccc(NC(=O)CCn2c(=S)[nH]c3ccccc3c2=O)cc1Cl,0.6,11.4,-2.2,0.0
O=C(N/N=C/c1ccccc1)c1cccc(O)c1,-2.3,12.8,33.6*,-0.1
Cc1nnc(SCC(=O)NC2CCCc3ccccc32)n(N)c1=O (stereo not given),-0.6,5.8,-2.0,0.0
